TDP43 rescue – TDP-43 toxicity inhibition in yeast. 410,000 compounds, 1.8% hits. TDP-43 expressing yeast growth rescue, BacTiter-Glo, 24 h. Potency, µM (doses to about 46.1 µM), most hits filed as activators; also: nearly all actives have a fitted effect of over 50% in size
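Readout is BacTiter-Glo luminescence of cell growth, so inhibitors register as activators. TDP-43-expressing yeast at OD600=0.02 in galactose medium, after raffinose pregrowth to mid-log, were incubated with compound for 24 hr at 30 deg C.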
Mito fusion act – inhibitors of mitochondrial division or activators of mitochondrial fusion; S. cerevisiae fusion-defective mutant growth rescue, CellTiterGlo 48 h; Potency, µM (highest dose often 46.1 µM), most hits filed as activators; 320,000 compounds, 0.23% hits; AID 485298; also: nearly all actives have a fitted effect of over 45% in size
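Compounds are tested for their ability to restore growth of mitochondrial fusion-defective yeast strains at non-permissive 37C in YPEG medium over 48 hours. Viability is quantified by luciferase luminescence.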
aSyn yeast inh – alpha-synuclein toxicity inhibition in yeast; 370,000 compounds, 0.14% hits; Potency, µM (highest dose often 46.1 µM), actives largely listed as activators; AID 652106; Yeast expressing alpha-synuclein, growth rescue, BacTiter-Glo, 24 h; also: nearly all actives have a fitted effect of over 65% in size
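Rescue of yeast growth: cells expressing toxic alpha-synuclein, induced in galactose at OD600 0.02, incubated with compound 24 h at 30 C. ATP luminescence quantified growth; inhibitors of toxicity appear as activators.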
FUS yeast rescue – FUS proteinopathy suppression in yeast | Potency, µM (doses to about 76.6 µM), hits mostly activators | 390,000 compounds, 0.24% hits | AID 1347120 | S. cerevisiae FUS-expressing, growth rescue, OD600, 24 h; also: nearly all actives have a fitted effect of over 55% in size
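S. cerevisiae expressing FUS from galactose induction served as the toxicity model. Growth after 24hr at 30C, read as absorbance at 600 nm, indicates suppression of toxicity; compounds dosed at several concentrations.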
Abeta rescue – restores growth of yeast expressing A-beta42 peptide; yeast expressing A-beta42, growth rescue, OD600, 48 h; response scale: 0% DMSO, 100% iron-clioquinol control; Potency, µM (titrated, usually from 46.1 µM), most hits filed as activators; 410,000 compounds, 0.063% hits; also: nearly all actives have a fitted effect of over 55% in size
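Yeast growth medium received pinned compounds, then yeast cells expressing toxic A-beta were added; plates incubated at 30 C for 48 hr. Growth read as absorbance at 600 nm, normalized to DMSO and equimolar FeCl3 plus clioquinol controls.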
Hits are given with their value; n = inactive; u = inconclusive; x = no result shown; [ ] = dose if it differs, or a comment. Only some compounds are listed: those with a hit (about 2.2% of all), similar ones and a draw of the others. Calls follow the shape of the dose curve; as a rule, active = well fitted curve in the direction sought with a large enough effect; inconclusive = small, poorly fitted or top-dose-only effect, or another doubt; inactive = no such curve, though single readings can be large; an effect the other way counts as inactive or inconclusive.

SMILES | TDP43 rescue | Mito fusion act | aSyn yeast inh | FUS yeast rescue | Abeta rescue
Cn1c(N2CCN(S(=O)(=O)c3ccc(F)cc3)CC2)nc2ccccc21 | n | 11µM | n | n | n
CCOc1ccccc1C(=O)N1CCC(n2nnc3cc(C)ccc32)CC1 | 18µM | n | n | n | n
Cc1ccc(NC(=O)Nc2nnc(SCC(=O)N3CCC(C)CC3)s2)cc1 | n | x | x | n | n
CCCc1cc(=O)n2[nH]c(NC(=O)c3ccc(C(C)(C)C)cc3)nc2n1 | n | x | x | n | n
Cc1cccc(OCCCC(=O)NNC(=O)c2ccccn2)c1 | 22µM | n | u | n | u
CC1(C(=O)NCc2ccccc2)Cc2c(-c3ccc4c(c3)OCO4)ccnc2O1 (configuration not stated) | 18µM | x | n | n | n
CCOc1ccccc1C(=O)N1CCC(n2nnc3cc(C(F)(F)F)ccc32)CC1 | u | n | n | n | n
C[C@]12CCC(O)CC1=CCC1C2CC[C@]2(C)/C(=N\NC(N)=S)CCC12 (some centres not stated) | n | n | n | n | 2.5µM
COc1cc(/C=C2\C=Cc3ccccc32)cc(OC)c1OC | x | x | n | x | x
Cc1ccc(N(Cc2ccccc2)C(=O)c2cccc(S(=O)(=O)N3CC(C)OC(C)C3)c2)cc1 (configuration not stated) | n | n | n | 28.2µM | n
CCC(C)(C)n1nnnc1C(c1ccncc1)N1CCC(Cc2ccccc2)CC1 (configuration not stated) | n | u | n | n | n
Clc1cccc(-c2nc3ccc(Cl)cn3c2Cc2ccccc2)c1 | 16µM | x | n | n | n
O=C(Cc1ccccc1F)Nc1ccc(SC(F)F)cc1 | n[0.397 µM] | n | n | n | n
Nc1ccc(N2CCN(c3ncc(C(F)(F)F)cc3Cl)CC2)c(C(F)(F)F)c1 | 20µM | x | n | n | n
CSc1ccc(CCNC(=O)c2csc3c2CCCCC3)cc1 | n | x | x | n | n
Fc1cccc(Cc2c(-c3cccc(Br)c3)nc3ccc(Cl)cn23)c1 | 25µM | x | n | n | n
COc1ccc([C@]23Cc4cc(OC)c(OC)cc4C(O2)c2c(cc(-c4ccccc4)oc2=O)O3)cc1 | x | n[9.22 µM] | x | x | x
COc1cccc(N2CCN(C(=O)CCSCc3ccccc3F)CC2)c1 | 16µM | n | n | n | n
Fc1ccccc1C1CC(c2ccco2)=Nc2ccccc2S1 (configuration not stated) | 22.4µM | n | n | n | n
O=C(Cn1cc(SCc2cccc(F)c2)c2ccccc21)N1CCCC1 | n | x | x | n | u
CN(Cc1ccccc1)C(=O)c1ccc2c(c1)N(Cc1ccccc1Cl)C(=O)c1ccccc1S2 | n | x | x | u | n
O=C(NCC(c1cccs1)N1CCc2ccccc21)c1ccccc1 (configuration not stated) | n | u | n | n | n
Clc1cccc(N2CCN(c3ncnc4c3nc3n4CCCC3)CC2)c1 | 15.8µM | x | x | n | n
CC(=O)N1CCc2c(sc3c2c(=O)n(CCc2ccccc2)c(=O)n3Cc2ccccc2C)C1 | 35µM | x | x | u | n
COc1cc([N+](=O)[O-])ccc1NC(=O)N1CCN(c2cc(-c3noc(C)n3)ccc2C)CC1 | n | x | n | n | n
SMILES | TDP43 rescue | Mito fusion act | aSyn yeast inh | FUS yeast rescue | Abeta rescue
CCOC(=O)c1nc(Nc2ccc(Cl)cc2)c2c(C)noc2n1 | u | x | x | n | n
COc1cccc(N2CCN(C(=O)CN3CCSc4ccccc43)CC2)c1 | 14µM | x | n | n | u
Cc1cccc(Nc2nc(-c3ccc(F)c(C)c3)cs2)n1 | 14.1µM | u | n | n | u
O=c1cc(N2CCN(c3cccc(C(F)(F)F)c3)CC2)[nH]c(=O)n1-c1ccccc1 | x | x | x | n | x
Cc1ccc(NC(=O)CSCc2cnn(-c3ccccc3)c2-n2cccc2)c(Cl)c1 | n | x | x | n | n
Cc1ccc(O)c(NC(=O)CCS(=O)(=O)c2nc(-c3cccs3)cc(C(F)(F)F)n2)c1 | 11.2µM | x | x | n | n
COC(=O)c1ccccc1NC(=O)NCc1ccc2c(c1)CCN2C(=O)c1ccccc1 | u | x | x | n | n
O=C1c2[nH]nc(-c3ccccc3O)c2C(c2cccc(Cl)c2)N1Cc1ccco1 (configuration not stated) | u | n | n | u | n
CC(=O)c1ccc(N2CCC(c3cc(-c4ccc(Cl)cc4)n[nH]3)CC2)c([N+](=O)[O-])c1 | 16µM | n | n | n | n
COc1cc(OC)cc(C(=O)OCn2nnc3ccccc3c2=O)c1 | n | u | n | n | n
COc1ccccc1-c1cc(C(=O)N2CCN(c3ccccc3OC)CC2)no1 | 17.8µM | n | n | n | n
O=C(Cc1ccc(OCC2CCCCC2)cc1)NO | x | x | 22µM | x | x
Nc1ccc(-c2nc3ncccc3o2)cc1 | n | n | 16µM | n | u
Cc1csc(NC(=O)C(C)Oc2ccc(Br)cc2)n1 (configuration not stated) | 35µM | u | n | n | n
O=[N+]([O-])c1nn(-c2ccc3c(c2)OCCO3)n(O)c1=NC1CCCCC1 | 7.94µM | 12.6µM | n | n | n
CCOc1cccc(C(=O)N/N=C/c2coc3ccccc3c2=O)c1 | 22.4µM | n | n | n | n
C=C(C)Cn1c(NCCOC)nc2c1c(=O)[nH]c(=O)n2C | n | n | n | n | n
CN(Cc1ccccc1)C(=O)CSc1c2c(nc3ccc(Cl)cc13)CCCC2 | 20µM | x | x | u | n
O=C(/C=C/c1cccc([N+](=O)[O-])c1)N1CCN(c2ccccc2F)CC1 | u | n | n | x | n
CCOc1ccc(C(=O)Nc2cccc(-c3nc4cc(Cl)cc(Cl)c4o3)c2)cc1 | n | x | x | n | n
Cc1nn2c(=O)cc(COC(=O)c3ccc(NC(=O)c4cccc(Br)c4)cc3)nc2s1 | n | x | x | n | n
COc1ccc(CNC(=O)Nc2cn(CC(C)C)c(=O)c3ccccc23)cc1 | n | x | n | n | n
O=C(Oc1cccc(C(=S)N2CCOCC2)c1)c1ccc([N+](=O)[O-])cc1[N+](=O)[O-] | 11.2µM | n | n | n | n
Cc1ccccc1CSc1nnc(-c2ccncc2)o1 | 14µM | n | n | n | n
Cc1ccc(C(C)C)c2c1C(c1ccc3c(c1)OCO3)CC(=O)O2 (configuration not stated) | u | x | n | n | n
CCc1ccccc1NS(=O)(=O)c1ccc2c(c1)CC(=O)N2 | n | x | x | n | n
COC(=O)c1nn(-c2ccc(OC)cc2)c(=O)cc1O | n | 1.58µM | n | n | n
Cc1nnc(SCc2ccccc2Cl)c2cc3occc3n12 | 35µM | x | x | u | n
